Sm TGR inh: qHTS Assay for the Inhibitors of Schistosoma Mansoni Peroxiredoxins | AID 485364, 2010 | 3% of 360,000 active | purified TGR, DTNB reduction, TNB absorbance 405 nm | Potency, µM (series often up to 114 µM), for the others: top-dose activity change, negative = inhibition, usual class: inhibitors | Schistosoma mansoni thioredoxin glutathione reductase (TGR), Q962Y6; active = well fitted inhibition curve with a large enough effect; inconclusive = small, poorly fitted or top-dose-only effect; inactive = no such curve, though single readings can be large or run the other way; note: nearly all actives have a fitted effect of over 60% in size
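First, TGR (20 nM dispensed) and NADPH were mixed with compound. Second, a 15 min room-temperature incubation followed. Third, further NADPH and then DTNB were added to start the reaction. Finally, TNB absorbance was monitored kinetically.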
Vaccinia mCherry: qHTS for Stage-Specific Inhibitors of Vaccinia Orthopoxvirus: mCherry Reporter Primary qHTS; AID 720579, 2013; Vaccinia virus mCherry reporter infection, fluorescence; Potency, µM (top dose mostly 36.5 µM), for inactives: top-dose activity change, negative = inhibition, hits mostly inhibitors; 0.63% of 310,000 active; calls by dose curve; tested in A549 cells; note: nearly all actives have a fitted effect of over 35% in size
MARV entry inh: qHTS for inhibitors of binding or entry into cells for Marburg Virus | Marburg virus pseudotyped entry inhibition, cell reporter | Potency, µM (doses to about 37.8 µM), inactives show at the highest dose activity change, negative = inhibition, actives largely listed as inhibitors | 1.8% of 300,000 active; calls by dose curve; tested in HEK293 cells
Vaccinia Venus: qHTS for Stage-Specific Inhibitors of Vaccinia Orthopoxvirus: Venus Reporter Primary qHTS; 0.46% of 330,000 active; Potency, µM (series often up to 36.5 µM), inactives show top-dose activity change, negative = inhibition, usual class: inhibitors; Vaccinia virus Venus reporter expression, fluorescence; calls by dose curve; tested in A549 cells; note: nearly all actives have a fitted effect of over 30% in size
FMDV antiviral: High Throughput Screening for Foot and Mouth Disease Virus Antivirals; FMDV antiviral cell-based qHTS; Potency, µM (titrated, usually from 57.9 µM), inactives show top-dose activity change, negative = inhibition, actives largely listed as inhibitors; 1.2% of 410,000 active; calls by dose curve; tested in HEK293T cells; note: read-out not given here; nearly all actives have a fitted effect of over 45% in size
Lassa entry inh: qHTS for Inhibitors of binding or entry into cells for Lassa Virus; Lassa virus pseudotype entry inhibition, cell reporter; Potency, µM (highest dose often 37.9 µM), without a hit: at the highest dose activity change, negative = inhibition, hits mostly inhibitors; 1.2% of 300,000 active; AID 540256, 2011; calls by dose curve; tested in HEK293 cells; note: nearly all actives have a fitted effect of over 50% in size
* = called active by the depositor; i = inactive; ? = inconclusive; . = no result given; ! = not active in a repeat; [ ] = dose if it differs, or a comment. Rows were chosen to be rich in hits. Some 5.4% of all compounds tested hit in one or more screens of this group. % is set by controls: 0 for no effect and ±100 for the full control effect; potency is the fitted concentration of half-maximal effect.

SMILES | Sm TGR inh | Vaccinia mCherry | MARV entry inh | Vaccinia Venus | FMDV antiviral | Lassa entry inh
Cc1ccc(C(c2ccc(C)o2)c2cccc([N+](=O)[O-])c2O)o1 | ? | . | -23.9% | . | 0.4% | 3.0%
O=C(CCl)N1CCN(S(=O)(=O)c2ccc3ccccc3c2)CC1 | 5.62µM* | i | ? | -4.3% | 25.1µM* | ?
Cc1ccccc1N1C(=O)CC1(C#N)c1ccc(OCc2ccccc2)cc1 (centres undefined) | -5.7% | -21.8% | ? | -7.4% | -8.3% | 10µM*
Cc1ccc(S(=O)(=O)NN2C(=O)c3ccccc3NC2c2ccccc2O)cc1 (centres undefined) | 8.9% | -2.6% | 12.1%[46.1 µM] | -16.0% | 8.6% | -1.2%[46.1 µM]
CNC(=S)N1CCn2cccc2C1c1ccc(F)cc1 (centres undefined) | 35.5µM* | -12.5% | ? | -0.8% | 1.4% | -21.1%
CC(=O)c1ccc(-c2nc3c4ccccc4ccn3c2C(C)=O)o1 | -41.7% | -8.6% | 1µM* | -8.2% | 6.7% | 1.26µM*
Cc1noc(N)c1C(=O)Nc1ccccc1F | 0.0% | i[1.46 µM] | -1.5% | 7.94µM* | 0.3% | -0.6%
COC(=O)c1scc(C#N)c1N/N=C(\C#N)S(=O)(=O)c1ccc(Cl)cc1 | 31.6µM* | i[7.34 µM] | ? | -2.7%[7.34 µM] | 14.1µM* | ?
COc1ccc(/C(=N/Nc2ncnc3ccccc23)C(=O)O)cc1 | -12.5% | 10µM* | -13.9%[46.1 µM] | -26.3% | 57.9% | ?
O=C(NCc1ccc(F)cc1)C1Cc2ccccc2CN1C(=O)c1ccco1 (centres undefined) | 6.9% | . | 1.6% | . | 2.2% | -24.0%
COc1cc(OC)cc(C(=O)N2CCCC(n3cc(C(=O)NCC(C)C)nn3)C2)c1 (centres undefined) | . | -10.1% | . | -3.5% | 10.8% | .
CCN(CC)c1ccc(C=C2C(=O)OC(c3ccccc3)OC2=O)cc1 (centres undefined) | -27.1% | i | 33.2%[46.1 µM] | -17.0% | -9.9% | -9.3%[46.1 µM]
O=c1[nH]cc(O)c(=O)[nH]1 | 2.5% | -2.6% | . | 1.6% | -15.1% | .
CCOC(=O)C(C)n1nc(C)c2sc3ccccc3c2c1=O (centres undefined) | 39.8µM* | . | -1.7% | . | 1.0% | 6.6%
CCS(=O)(=O)N1CC(=O)N(c2cccc(Cl)c2)C(C)(C(=O)NC2CCCCCC2)C1 (centres undefined) | 6.2% | -20.2% | . | -14.5% | -8.9% | 17.2%[46.1 µM]
CCn1c(/C=C/c2ccc(O)cc2)nc2ccccc2c1=O | 3.5% | i | ? | -22.3% | -25.7% | ?
COc1cccc(CNC(=O)c2cc3c(C)nc4ccccc4c3o2)c1 | 8.5% | ? | . | ? | 22.4µM* | .
COc1ccc(Nc2nnc(SCC(=O)/C=C3/N(C)c4ccccc4C3(C)C)s2)cc1 | -15.8% | -2.2% | ? | -8.9% | 20µM* | 14.1µM*
C=CCn1cnc2c(c1=O)c1nc3ccccc3nc1n2/N=C/c1cc(OC)c(OC)c(OC)c1 | 0.0% | -12.7%[1.46 µM] | -7.2% | -29.6% | -17.3% | -15.4%
COc1ccc(CNCC(O)(c2ccccc2)c2ccc(F)cc2)cc1OC (centres undefined) | -2.0% | 4.5% | 2.82µM* | -11.2% | ? | ?
Cc1cccc(CS(=O)(=O)Cc2ccc(C(=O)N3CCC4(CC3)OCCO4)o2)c1 | ? | 24.0% | 12.0% | 9.3% | 8.2% | 1.9%
COc1cccc(NC(=O)c2ccc(-c3ccccc3[N+](=O)[O-])o2)c1 | 0.0% | -22.3% | ? | -24.7% | 5.1% | ?
CCOc1ccc(CCN2C(=S)N([C@@H](CC(C)C)CN3CCCC3CN3C(=S)NC[C@@H]3Cc3ccc(O)cc3)C[C@@H]2Cc2ccccc2)cc1 (some centres undefined) | . | -29.9% | . | ? | -26.2% | .
COC(=O)C1CCN(S(=O)(=O)c2cc3c4c(c2)C(C)C(=O)N4CCC3)CC1 (centres undefined) | -2.4% | -12.7% | . | -15.1% | 7.8% | 5.2%[46.1 µM]
CCc1ccc(-c2nc(-c3cc4ccccc4oc3=O)sc2C)cc1 | -22.4% | 0.6% | . | 5.2% | -5.4% | -0.7%[46.1 µM]
SMILES | Sm TGR inh | Vaccinia mCherry | MARV entry inh | Vaccinia Venus | FMDV antiviral | Lassa entry inh
Oc1c(Br)cc(C2N=C(c3ccccc3)NO2)cc1Br (centres undefined) | 50.1µM* | -19.8% | 2.8% | -16.2% | 33.1% | -2.9%
Cc1cccc(-c2c3c(=O)n(C)c(=O)n(C)c3cn2CC2CCCO2)c1 (centres undefined) | 35.5µM* | . | -15.6% | -16.0% | -7.9% | 3.6%
Nc1ccc[n+](CC(=O)c2ccccc2)c1 | 11.0% | . | . | . | -1.5% | .
O=C(CN1C(=O)CC(c2ccco2)Sc2ccccc21)Nc1ccccc1F (centres undefined) | 25.1µM* | ? | . | -19.2% | 3.6% | .
CS(=O)(=O)c1nc(-c2cccs2)cc(C(F)(F)F)n1 | 7.94µM* | . | 0.4% | . | . | .
CC(=O)N1CCN(CCS(=O)(=O)c2cc(Cl)ccc2Cl)CC1 | . | ? | -16.9% | ? | -8.0% | -3.5%
Cn1cccc1-c1nc2ccc(NC(=O)c3cccs3)cc2[nH]1 | -23.9% | -1.6% | ? | -3.1% | ? | ?
CNc1ccc2oc(C[C@H]3O[C@]4(CC[C@H]3C)O[C@H]([C@H](C)C(=O)c3ccc[nH]3)[C@H](C)C[C@H]4C)nc2c1C(=O)O | . | . | 0.708µM* | . | -11.9% | .
CCc1ccc(-c2nc(CS(=O)CC(=O)NC3CCCCCC3)c(C)o2)cc1 (centres undefined) | 7.94µM* | . | . | . | 11.0% | .
CCOC(=O)C1CCN(Cc2cnc(Oc3ccc(C(C)(C)C)cc3)s2)CC1 | -2.0% | . | 3.0% | . | -27.8% | 9.2µM*
COc1ccc(NCc2cc3ccc(OC)cc3n(CC(=O)Nc3cccc(OC)c3)c2=O)cc1 | -13.3% | 2.5% | . | -3.2% | -11.0% | -5.2%[46.1 µM]
CCCc1ccc2oc(C(=O)N(Cc3ccncc3)CC3CCCO3)c(C)c2c1 (centres undefined) | -16.1% | i | ? | -9.2% | 16.6% | 6.31µM*
Cc1ccccc1N(C(=O)CCC(=O)Nc1ccccn1)C(C(=O)NC(C)C)c1ccc(O)cc1 (centres undefined) | -0.5% | i | 7.08µM* | -10.5% | 0.3% | -3.0%
Cc1cc(C)cc(NC(=O)c2ccc([N+](=O)[O-])o2)c1 | 35.5µM* | ? | ? | ? | -6.4% | ?
N#Cc1ccccc1Cn1cc(/C=C/[N+](=O)[O-])c2ccccc21 | -31.1% | ? | ? | ? | 14.1µM* | 23.1µM*
COc1ccc(Cn2nnnc2C(c2cc3ccc(OC)cc3[nH]c2=O)N2CCC(C)CC2)cc1 (centres undefined) | 28.2µM* | . | ? | . | -9.6% | -8.4%
CCNC(=O)c1ccccc1NC(=O)c1cccc(S(=O)(=O)N2CCC(C)CC2)c1 | -4.1% | . | ? | ? | ? | -16.4%
O=C(O)C1C2C=CC(O2)C1C(=O)NCCCn1ccnc1 (centres undefined) | 50.1µM* | . | 4.3% | . | . | .
COC(=O)c1c(OCc2ccccn2)cc(=O)n2c1CCN(C(=O)c1n[nH]c3c1CCCC3)CC2 | . | -14.7% | . | -8.4% | -10.5% | .
Cc1cccnc1Sc1c([N+](=O)[O-])ncn1C | 0.0% | . | 2.9% | . | -18.3% | -6.8%
